# The list is not random: actives were taken first. Their share in the collection is about 3%.
# TbPYK inhibitor: blocks Trypanosoma brucei pyruvate kinase; TbPYK enzyme, Kinase-Glo Plus ATP luminescence, 45 min; Potency, µM (doses to about 76.8 µM), for inactives: at the highest dose activity, negative = inhibition, usual class: inhibitors; hit rate 0.12% among 410,000; note: nearly all actives have a fitted effect of over 50% in size
#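 Screened from lowest to highest concentration, compounds were pinned into TbPYK/substrate mixtures, and ADP (130 uM final) was added. Plates sat at room temperature for 45 min prior to Kinase-Glo Plus detection by luminescence.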
# LmPK inhibitor: inhibitors of Leishmania mexicana pyruvate kinase; Q27686; purified LmPK, Kinase-Glo ATP luminescence, 1 h; Potency, µM (series often up to 57.5 µM), for inactives: top-dose activity change, negative = inhibition, actives largely listed as inhibitors; hit rate 0.37% among 290,000; AID 1721
# Target sequence (Q27686 whole entry, looked up): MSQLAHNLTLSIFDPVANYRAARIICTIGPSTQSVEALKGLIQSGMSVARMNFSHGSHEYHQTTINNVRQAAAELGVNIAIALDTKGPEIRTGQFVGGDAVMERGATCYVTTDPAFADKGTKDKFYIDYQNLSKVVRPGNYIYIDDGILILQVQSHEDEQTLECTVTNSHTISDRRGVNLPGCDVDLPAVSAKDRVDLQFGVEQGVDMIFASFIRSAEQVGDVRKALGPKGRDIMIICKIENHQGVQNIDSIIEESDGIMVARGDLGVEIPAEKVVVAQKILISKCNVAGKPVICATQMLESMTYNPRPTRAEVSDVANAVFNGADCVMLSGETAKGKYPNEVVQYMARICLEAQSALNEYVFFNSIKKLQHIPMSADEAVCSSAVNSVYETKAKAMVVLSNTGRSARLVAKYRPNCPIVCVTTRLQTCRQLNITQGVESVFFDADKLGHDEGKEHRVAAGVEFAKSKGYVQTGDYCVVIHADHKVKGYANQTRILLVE
#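 Pyruvate kinase activity monitored as ATP production (luciferase luminescence). Conditions: 0.1 nM enzyme, 0.5 mM PEP, 0.1 mM ADP, 1 h, RT; normalized against uninhibited and no-enzyme wells.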
# Sm TGR block: blocks Schistosoma mansoni thioredoxin glutathione reductase; Q962Y6; purified TGR, DTNB reduction, TNB absorbance 405 nm; Potency, µM (series often up to 114 µM), for inactives: at the highest dose activity change, negative = inhibition, actives largely listed as inhibitors; hit rate 3% among 360,000; AID 485364; note: nearly all actives have a fitted effect of over 60% in size
#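 First, TGR (20 nM dispensed) and NADPH were mixed with compound. Second, a 15 min room-temperature incubation followed. Third, further NADPH and then DTNB were added to start the reaction. Finally, TNB absorbance was monitored kinetically.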
# RE007 growth inh: less growth of the S. pombe RE007 Vpr strain. hit rate 0.21% among 360,000. AID 651644. S. pombe RE007 Vpr strain, BacTiter-Glo ATP luminescence, 24 h. Potency, µM (highest dose often 92.2 µM), for the others: top-dose activity change, negative = less growth, most hits filed as inhibitors; active = well fitted falling curve with a large enough effect; inconclusive = small, poorly fitted or top-dose-only effect; inactive = no such curve, though single readings can be large or run the other way; note: nearly all actives have a fitted effect of over 50% in size
#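 Fission yeast strain RE007, carrying one chromosomally integrated HIV-1 vpr copy, was seeded at OD 0.01 in PMG+AL medium with 23 nL pinned compound. After 24 h at 30 °C and 99% humidity, viability was read by BacTiter-Glo luminescence.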
# * hit, by the source's call; ? = inconclusive; nt = not tested or not shown; [ ] = another dose, or the depositor's remark. Unless noted, calls come from the whole dose curve; as a rule, active = well fitted curve in the direction sought with a large enough effect; inconclusive = small, poorly fitted or top-dose-only effect, or another doubt; inactive = no such curve, though single readings can be large; an effect the other way counts as inactive or inconclusive. % is set by controls: 0 for no effect and ±100 for the full control effect; potency is the fitted concentration of half-maximal effect.
SMILES,TbPYK inhibitor,LmPK inhibitor,Sm TGR block,RE007 growth inh
S=c1[nH]nc(-c2cccnc2)n1/N=C/c1ccco1,?,1.1%,nt,1.7%
Cc1cc(NC(=O)c2ccoc2C)no1,-18.8%,17.8µM*,-31.4%,-6.1%
COC(=O)c1cc(NC(=S)NC(=O)c2ccccc2)ccc1N1CCOCC1,-1.2%,1.1%,25.1µM*,-18.4%
CCc1nnc(NS(=O)(=O)c2ccc(NC(=S)NC(=O)c3ccc(F)cc3)cc2)s1,2.8%,1.1%,44.7µM*,-3.2%
CCCC#Cc1cnc2c(c1)C(=O)N([C@H](C)CO)C[C@H](C)[C@@H](CN(C)C(=O)CCN1CCCCC1)O2,-12.3%,nt,nt,4.0%
O=[N+]([O-])c1cccc(-c2ccc(/C=N/n3c(-c4ccccc4)n[nH]c3=S)o2)c1,-19.1%,1.7%,0.7%,7.5%
O=C(CC1SC(=O)N(c2ccccc2)C1=O)Nc1ccccc1 (stereo not given),3.9%,2.9%,?,?
CC(C)(C)C1CCc2sc(C(=O)NNC(=O)CCl)cc2C1 (stereo not given),-1.1%,4.2%,11.2µM*,27.8%
CN(C)c1ccc(/C=C2\CCC/C(=C\c3ccccc3)C2=O)cc1,-5.6%,-3.1%,-25.7%,-16.7%
COc1ccc(CN2CCCN(CC(=O)Nc3cc(C)ccc3C)S2(=O)=O)cc1,-3.4%,nt,-2.4%,nt
CS(=O)(=O)O/N=C1\CCCCC1c1ccc([N+](=O)[O-])cc1[N+](=O)[O-] (stereo not given),4.0%,2.6%,-32.1%,-12.8%
C1CN(CC2CCN(c3nc4nonc4nc3N3CCSCC3)CC2)CCO1,0.2%,0.8%,28.2µM*,3.6%
Cc1ccc(NC(=O)CN2C(=O)CC(c3ccco3)Sc3ccccc32)cc1Cl (stereo not given),1.9%,nt,-6.9%,nt
CCC1(C2C=COC=C2)NC(=O)NC1=O (stereo not given),3.6%,nt,nt,-1.1%[18.4 µM]
COc1cccc(CNc2ccccn2)c1O,0.6%,-0.4%,28.2µM*,1.6%
Cc1cccc(Cn2cc(C(=O)Nc3ccc(F)c(C(F)(F)F)c3)ccc2=O)c1,-7.0%,nt,1.1%,nt
Cc1ccc(-c2ccc(CCC(=O)O)n2C(C)C)cc1,-1.7%,-0.5%,25.1µM*,1.5%
Cc1c(C(=O)N/N=C/c2cccs2)nnn1-c1nonc1N,0.2%,2.2%,-1.0%,-18.4%
CCCC(=O)OC1=CN(Cc2ccccc2)S(=O)(=O)c2ccccc21,-2.7%,nt,2.0%,nt
COc1ccc(/C=C/C(=O)C2C(=O)C=C(C)OC2=O)cc1O (stereo not given),-7.8%,15.8µM*,-28.2%,-22.3%
COc1ccc2c(C(=S)N(C)CC(=O)O)cccc2c1C(F)(F)F,-7.0%,nt,nt,nt
CCNC(=O)C1(C)CCCN(C(=O)c2ccc(C(F)(F)F)nc2C)C1 (stereo not given),3.8%,nt,nt,-6.8%[18.4 µM]
O=C(CC1Sc2ncnn2C1=O)Nc1ccccc1 (stereo not given),-13.9%,8.6%,0.501µM*,-15.2%
Cc1ccc(S(=O)(=O)Cn2nnnc2CN(Cc2ccco2)Cc2cccs2)cc1,3.7%,7.3%,44.7µM*,-15.2%
COc1cccc(C(=O)O/N=C(\N)c2ccccn2)c1,?,14.1µM*,9.1%,?
SMILES,TbPYK inhibitor,LmPK inhibitor,Sm TGR block,RE007 growth inh
COc1cc(Nc2ccccc2Cl)c([N+](=O)[O-])nc1[N+](=O)[O-],4.3%,13.9%,39.8µM*,14.8%
CC(C)C(Cl)=NOC(=O)Nc1ccc(S(N)(=O)=O)cc1,-16.8%,nt,nt,15.8µM*
CC(C)COCC1CC2(CC(C)(c3csc(N)n3)OC2=O)C(=O)O1 (stereo not given),-1.0%,-3.8%,?,-12.0%
NS(=O)(=O)c1ccc(-c2ccc(C=C3C(=O)NC(=S)NC3=O)o2)cc1,nt,0.5%,2.24µM*,nt
c1ccc(-c2n[nH]c(-c3ccccn3)n2)nc1,-29.8%,15.8µM*,-10.0%,-6.2%
Cc1ccc(S(=O)(=O)c2nc(-c3ccccc3F)oc2NCc2ccccc2)cc1,-6.9%,nt,47.7%,nt
CC(=O)N1/C(=C/c2ccc(N(C)C)cc2)C(=O)c2ccccc21,-9.2%,-8.9%,28.2µM*,3.6%
Cc1ccc(S(=O)(=O)CCC(=O)N2CCN(c3ccc(Cl)cc3)CC2)cc1,-1.8%,5.5%,12.6µM*,-4.4%
Cc1cccc(OCC(=O)NN2C(=O)C3C4C=CC(O4)C3C2=O)c1 (stereo not given),0.0%,3.7%,nt,3.4%
CC(C)c1nnc(N2C(=O)c3oc4ccccc4c(=O)c3C2c2ccccc2F)s1 (stereo not given),-4.9%,nt,0.9%,nt
Cc1ccccc1CCNCc1c(C(=O)O)c(C)n(Cc2c(F)cccc2Cl)c1C,-7.2%,nt,3.3%,nt

# From PubChem
